A selection: hits, their analogues and other compounds. The true share with any hit is near 12%.
Shiga toxin inh: inhibitors of Shiga toxin in Vero cells | Vero cells, Shiga toxin protein synthesis inhibition reporter | inhibition, % at 38.7 µM | 290,000 compounds, 9.2% hits; in the data active = inhibition mostly above about 28%, no sharp cut-off; inactive = mostly below about 43%; note: 0% is about no effect
NS1 function inh: influenza NS1 inhibition; 270,000 compounds, 0.4% hits; AID 2326; Potency, µM (series often up to 46.1 µM), without a hit: top-dose activity, positive = more growth; note: potency is the fitted concentration of half-maximal effect; actives are rising curves; nearly all actives have a fitted effect of over 50% in size
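In this qHTS, NS1 from influenza A is expressed in budding yeast, where it slows growth. Cells are switched from glucose to 2% galactose medium (pH 6.0, -URA), treated with compound, and growth recovery is read at OD600.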
CHX counter: counter-screen hit for Shiga toxin inhibitors, cycloheximide | cell reporter, cycloheximide protein synthesis inhibition counterscreen | max response, % | 300,000 compounds, 12% hits | AID 2314; in the data active = max response mostly above about 13%, no sharp cut-off; inactive = mostly below about 14%; note: read at 38.3 µM for the half of the compounds with a filed dose; 0% is about no effect
SARS PLP yeast: SARS-CoV PLP inhibition in yeast | AID 485353 | S. cerevisiae expressing SARS-CoV PLpro, growth rescue | Potency, µM (top dose mostly 32.9 µM), for inactives: top-dose activity, positive = growth rescue, hits mostly activators | 330,000 compounds, 0.19% hits; note: potency is the fitted concentration of half-maximal effect; 0% is about no effect; nearly all actives have a fitted effect of over 55% in size
The depositor's hits bear a star; u = inconclusive; x = not tested or not shown; + = active, no number. Unless noted, calls come from the whole dose curve.

SMILES	Shiga toxin inh	NS1 function inh	CHX counter	SARS PLP yeast
COc1cc(NC(=O)[C@@H](NC(=O)N2CCn3c2nc2ccccc23)C(C)C)cc(OC)c1	-3.8	1.7%	-6.3	-8.0%
CCOC(=O)N1CCN(C(=O)CSCC(=O)Nc2nc(-c3ccc(-c4ccccc4)cc3)cs2)CC1	+	20.8%	32.1*	-3.9%
CCN(CC(=O)NCC1CCCO1)S(=O)(=O)c1ccc2ccccc2c1 (centres undefined)	-7.3	-16.0%	-0.8	-6.7%
COc1ccccc1-c1cc(C(F)(F)F)nc(S(=O)(=O)CCCC(=O)NCc2ccc(F)cc2)n1	-25.5	x	19.7*	-6.4%
O=C(O)c1cccc(Nc2nc(-c3ccccc3)nc3ccccc23)c1	39.7*	5.7%	18.6*	1.7%
COc1ccc(-c2cc(-c3ccco3)[nH]c(=O)c2C#N)cc1OC	-14.2	0.9%	0.2	1.0%
CCC1=[N+](CC(=O)c2ccc(C)cc2)CCn2c(C)ccc21	13.1	-0.1%	22.6*	0.4%
COC(=O)N/N=C/c1c(C)nn(-c2cccc(Cl)c2)c1Cl	54.7*	-5.7%	49.2*	-45.5%
CSc1ccccc1C(=O)NCCSc1ccccc1	26.8	-54.1%	28.7*	-4.8%
COC(=O)c1cccc(NC(=O)c2ccco2)c1	3.8	-16.0%	-2.9	-25.6%
COc1ccc(C(=O)NN=C2CCCC2)c(OC)c1	28.3	-3.1%	19.6*	-5.3%
Cc1cc(C)nc(Nc2n[nH]c(-c3ccccc3C)n2)n1	100.3*	-2.0%	42.1*	-0.8%
COc1ccc(-c2cc(C(=O)N3CCCCCC3)c3ccccc3n2)cc1	x	x	x	6.0%
CC(C)c1ccc(N=Cc2c(O)n(C3CC3)c(=S)[nH]c2=O)cc1	52.0*	-2.8%	10.4*	1.0%
O=C(Nc1ccc(Cl)c(Cl)c1)c1cccc(S(=O)(=O)NCc2cccnc2)c1	-12.3	-43.7%	-3.5	-26.3%
O=C(c1cccc(COc2cccc3ccccc23)c1)N1CCCC1	46.7*	-21.1%	40.2*	3.2%
CN(C)C(=O)Oc1ccc2ccccc2c1Cl	29.4	-85.9%	30.3*	13.0%
CC(C)(C)NC(=O)Nc1ccc(F)c(Cl)c1	14.2	0.5%	13.2	0.1%
O=C(Nc1ccccc1C(=O)O)c1ccc(Br)o1	38.5*	-4.6%	21.3*	-5.9%
O=C(c1cc(-c2ccc(Cl)cc2Cl)on1)N1CCOCC1	58.9	-28.1%	25.2*	-9.6%
C=CCOc1nc2c(c(=O)n(Cc3ccc(Cl)cc3)c(=O)n2C)n1C	-20.8	-9.2%	-4.4	x
O=C(Nc1ccccc1)Nc1cc(Cl)cc(Cl)c1	39.5	-144.4%	25.5	-24.5%
O=S(=O)(Nc1ccccn1)c1ccc(-n2cccn2)cc1	-14.1	-5.7%	-3.6	3.6%
O=C(/C=C/c1cccs1)Nc1cccc(NC(=O)/C=C/c2cccs2)n1	90.0*	22.4%	40.2*	-46.1%
O=C(c1ccc(COCC(F)(F)F)cc1)N1CCN(c2ccccn2)CC1	46.4*	-1.9%	35.2*	-1.2%
SMILES	Shiga toxin inh	NS1 function inh	CHX counter	SARS PLP yeast
COc1ccc(S(=O)(=O)Nc2ccc3c(c2)C(=O)N([C@H](C)CO)C[C@H](C)[C@@H](CN(C)C(=O)NC(C)C)O3)cc1	x	x	x	-2.9%
COc1ccc(NC(=O)N2CCN(C(=O)Nc3ccc(OC)cc3)CC2)cc1	0.5	2.9%	-2.6	-0.6%
COc1ccccc1NC(=O)c1ccc(NC(=O)COC(=O)C(C)C)cc1	-2.1	-13.1%	8.6	-13.0%
COC(=O)c1cc(NS(=O)(=O)c2ccc(Cl)c(N3C(=O)c4ccc(C(=O)O)cc4C3=O)c2)cc(C(=O)OC)c1	-5.2	6.3%	-2.5	-0.1%
COc1cccc2sc(Nc3nc(-c4cc5ccccc5oc4=O)cs3)nc12	17.4	12.2%	8.8	-5.1%
CCC1=[N+](CC(=O)c2ccc(Br)cc2)CCn2c(C)ccc21	52.4*	7.0%	15.0*	6.9%
Fc1ccc(CSc2nnc3ccccn23)c(Cl)c1	95.9*	x	44.5*	-1.9%
O=C(Nc1ncn[nH]1)c1ccccc1Br	-9.0	4.7%	-2.7	1.8%
NC(=O)C1CCN(CC(=O)Nc2nccs2)CC1	x	6.6%	-1.8	3.0%
CNC(C)C#Cc1ccc2c(=O)c3c(OC)cccc3oc2c1 (centres undefined)	46.0*	19.2%	36.5*	-0.5%
CCN=C1S/C(=C\c2cn(CC)c3ccccc23)C(=O)N1CC	13.5	8.0%	-2.4	-16.5%
CCc1ccc(NC(=O)c2noc3c2CCCCC3)cc1	85.5*	-6.3%	22.8*	0.6%
CCOc1ccccc1C(=O)Oc1ccc2ccc(=O)oc2c1	-9.8	-106.5%	-1.1	-17.2%
Cn1c(SCc2nc3ccccc3s2)nnc1-c1cccs1	65.7*	-28.0%	60.3*	u
Cc1ccc(OCCCCn2ccnc2)c([N+](=O)[O-])c1	35.6	0.2%	21.0*	0.9%
O=C1NC(=O)c2cc(NC(=O)C3COc4ccccc4O3)ccc21 (centres undefined)	21.5	4.5%	19.0	0.8%
CCOC(=O)C1(Cc2ccccc2Cl)CCN(S(=O)(=O)N(C)C)CC1	14.2	-7.7%	5.6	-0.8%
COC(=O)CCC(=O)NNC(=O)CCCOc1ccc(Cl)cc1Cl	-6.3	1.2%	-3.2	0.6%
Cc1ccc(C)c(OCC(=O)Nc2nc3ccc([N+](=O)[O-])cc3s2)c1	3.5	2.0%	-2.6	-0.2%
O=C(/C=C/c1ccc(Cl)cc1)Nc1cc(S(=O)(=O)N2CCOCC2)ccc1N1CCOCC1	x	x	x	7.1%
CCn1c(SCc2nc3ccccc3[nH]2)nnc1-c1cccs1	-7.1	16.7%	1.5	13.7%
CCN(CC)C(=N)/C(C#N)=N/Nc1ccc(C)cc1	86.8*	-0.7%	43.9*	-0.4%
Cc1ccc(C(=O)Nc2ccccc2Cl)cc1	x	13.6%	36.6*	2.3%
O=c1oc2ccccc2c(Nc2ccc3ccccc3c2)c1[N+](=O)[O-]	105.0	-68.7%	21.9*	-23.0%
O=C(/C=C/c1cc(Br)ccc1O)c1ccco1	9.6	-92.8%	3.6	-21.3%
SMILES	Shiga toxin inh	NS1 function inh	CHX counter	SARS PLP yeast
C=CCn1c(C)cc(-c2csc(NC)n2)c1C	-3.7	x	0.8	-1.9%
O=C(N=C1SC2CS(=O)(=O)CC2N1Cc1ccccc1Cl)C1CC1 (centres undefined)	-11.1	-12.5%	-1.6	0.4%
O=C(CCCn1cc([N+](=O)[O-])cn1)NC1CCCCCC1	13.7	x	-7.6	-0.7%
O=C1c2ccccc2C(=O)N1CC(O)COc1ccc(Cl)cc1 (centres undefined)	30.6	-6.0%	18.5*	-0.4%
COc1ccccc1N1Cc2ccccc2C1	3.9	8.7%	21.3*	-2.7%
FC(F)(F)c1ccc(-n2ccnc2)nc1	-13.5	1.7%	-3.2	3.3%
c1ccc(-c2cnc(CSc3nnc4ccccn34)o2)cc1	53.5*	10.0%	40.2*	-0.1%
N#C/C(=C\c1ccc2c(c1)OCO2)C(N)=S	-7.3	8.5%	-2.5	0.8%
O=C(Nc1cccc2nsnc12)c1ccc(F)cc1	49.9*	-7.9%	29.9*	-5.1%
CN(C)/C=C1\C(=O)N(c2ccc(Cl)cc2)CS1(=O)=O	85.9*	4.2%	36.3*	7.6%
Nc1cc(=O)[nH]c(SCC(=O)Nc2ccc(Oc3ccccc3)cc2)n1	-7.2	7.6%	-5.3	1.5%
